An excerpt weighted towards active compounds, which were near 3.9% of everything screened.
ALR H2O2 inh: inhibitors of human sulfhydryl oxidase ALR; P55789; purified ALR, DTT oxidation, H2O2 HRP-luminol luminescence; inhibition, % (no concentration beside the values); 3.8% of 290,000 active; AID 485317;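 active means mean replicate inhibition above about 79%, with every replicate also reaching it, limit read from the data; inconclusive means only one of the two criteria met; inactive means mean below limit and not every replicate reaching it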
NTR1 agonist: activates human neurotensin receptor 1 | P30989 | NTR1-U2OS beta-arrestin-GFP spot imaging, agonist mode | activation, % at 20 µM | 0.17% of 330,000 active | AID 493036;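 active means activation at or above 40% of the spot to cytoplasm intensity ratio, with at least 20 cells analyzed; inconclusive means wells under 20 cells, flagged as cytotoxic or low count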;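 further: 0% = DMSO without peptide and 100% = 100 nM NTR1 peptide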
Target sequence (P30989 whole entry, looked up): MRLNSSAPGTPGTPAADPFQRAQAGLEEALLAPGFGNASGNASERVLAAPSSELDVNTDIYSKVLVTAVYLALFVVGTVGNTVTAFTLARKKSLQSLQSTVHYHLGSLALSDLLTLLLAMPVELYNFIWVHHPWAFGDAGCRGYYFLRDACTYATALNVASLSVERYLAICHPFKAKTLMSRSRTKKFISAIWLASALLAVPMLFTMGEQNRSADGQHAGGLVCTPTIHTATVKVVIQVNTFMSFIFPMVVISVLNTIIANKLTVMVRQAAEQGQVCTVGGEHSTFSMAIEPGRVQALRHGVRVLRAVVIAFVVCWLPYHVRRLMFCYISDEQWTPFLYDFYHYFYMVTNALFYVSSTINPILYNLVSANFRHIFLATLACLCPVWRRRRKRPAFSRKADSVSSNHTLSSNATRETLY
H9c2 protect: protects H9c2 cardiomyocytes from peroxide injury; 0.63% of 360,000 active; protection from H2O2 cell death, % at 20 µM; H2O2 injury protection, ATPLite, 2 h;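 active means compounds giving at least 50% protection of heart cells from peroxide-induced death in the single-dose screen, raw or plate-pattern-corrected value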;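 further: 0% = DMSO wells with peroxide and 100% = DMSO wells without peroxide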
SUMO HTRF inh: inhibitors of human SUMOylation (UBC9); HTRF SUMOylation assay, SAE1/SAE2 + UBC9, in vitro; inhibition, % at 35 µM; 0.36% of 290,000 active; AID 2006; in the data active means inhibition above about 50%, passing the limit was not always enough; inconclusive means no clear call, values can overlap the other calls
* = called active by the depositor.

Screening O=C1NCCCc2c1oc1ccc(O)cc21 returned ALR H2O2 inh 99.0*, NTR1 agonist -4.1, H9c2 protect 1.3 and SUMO HTRF inh 12.2.
Screening CC(OC(=O)Cc1ccsc1)C(=O)Nc1ccc(Cl)cn1 (stereo not given) returned NTR1 agonist 0.9 and H9c2 protect 0.8.
Cc1ccc(-c2[nH]c3cc(C(=O)NCCCn4ccnc4)ccc3c(=O)c2O)cc1 was read as ALR H2O2 inh 20.0, NTR1 agonist -1.1, H9c2 protect 3.4 and SUMO HTRF inh 20.6.
CC(C)NC(=O)COc1nncc2ccccc12 was read as ALR H2O2 inh 99.9*, NTR1 agonist -0.1, H9c2 protect -4.9 and SUMO HTRF inh 19.0.
C/C(=N\N(Cc1ccccc1)c1ccccc1)c1cccnc1 was read as ALR H2O2 inh 98.5*, NTR1 agonist -0.2, H9c2 protect 5.2 and SUMO HTRF inh 6.0.
O=c1cc(CN2CCN(c3ccc(O)cc3)CC2)nc2scc(-c3ccccc3)n12 was read as ALR H2O2 inh 93.5*, NTR1 agonist -0.3, H9c2 protect -2.7 and SUMO HTRF inh 24.5.
`CCC(C)NC(=O)c1ccccc1NC(=O)c1ccc(CSc2ccc(C)cc2)cc1` (stereo not given) gave ALR H2O2 inh 99.5*, NTR1 agonist 9.3, H9c2 protect -3.1 and SUMO HTRF inh -7.4.
`CCOc1ccc(OCC(=O)NCc2n[nH]c(=O)c3ccccc23)cc1` gave NTR1 agonist -0.5 and H9c2 protect 45.2.
Cc1nnc(SCC(=O)Nc2ccc(N3CCOCC3)cc2)n1-c1ccccc1 was read as NTR1 agonist -0.8, H9c2 protect 7.2 and SUMO HTRF inh 0.8.
`COC(=O)C1=C(C)NC(=O)NC1c1cc(Cl)ccc1OC` (stereo not given) gave NTR1 agonist -1.5, H9c2 protect 2.1 and SUMO HTRF inh -3.4.
Screening Cn1cccc1C(=O)Nc1ccc(N2CCOCC2)cc1 returned ALR H2O2 inh 96.8*, NTR1 agonist 0.8 and H9c2 protect -22.6.
`O=C1CN(c2ccccc2)C(=S)N1C(=O)c1ccccc1` gave ALR H2O2 inh 97.6*, NTR1 agonist -0.6, H9c2 protect 3.6 and SUMO HTRF inh 4.1.
Screening O=C(CSc1ccccc1)NC1=NCCS1 returned ALR H2O2 inh -8.5, NTR1 agonist -0.4, H9c2 protect -3.2 and SUMO HTRF inh 1.8.
COc1ccc(Nc2nccc(-c3ccc(C#N)cc3)n2)cc1 was read as ALR H2O2 inh -14.0, NTR1 agonist 0.1, H9c2 protect -2.1 and SUMO HTRF inh 13.2.
`CCOCCn1c(CN2CCN(c3ccc(F)cc3)CC2)nc2c1c(=O)n(C)c(=O)n2C` gave ALR H2O2 inh 98.5*, NTR1 agonist -0.7, H9c2 protect 0.6 and SUMO HTRF inh 11.0.
`COc1ccc(C(=O)Nc2ccccc2N2CCCC2)cc1S(=O)(=O)N1CCOCC1` gave ALR H2O2 inh 98.1*, NTR1 agonist 2.3 and H9c2 protect 2.3.
Screening C=CCn1c(SCC(=O)Nc2nc3ccccc3s2)nc(O)c(CC)c1=O returned ALR H2O2 inh 98.7*, NTR1 agonist 1.3, H9c2 protect 5.8 and SUMO HTRF inh 1.5.
For CCOC(=O)/C=C(\C)Sc1cc(O)c2ccccc2c1O the results were H9c2 protect -15.9 and SUMO HTRF inh 74.0*.
O=C(CSc1nnc(-c2ccco2)o1)c1ccc(F)c(F)c1 was read as ALR H2O2 inh 28.0, NTR1 agonist -1.4, H9c2 protect -2.3 and SUMO HTRF inh 1.8.
CCOc1ccc(CONS(=O)(=O)c2ccc(NC(C)=O)cc2)cc1Cl was read as ALR H2O2 inh 9.0, NTR1 agonist 0.7, H9c2 protect -7.1 and SUMO HTRF inh 1.1.
Screening CC(=O)Nc1cccc(C(=O)Oc2cccc(C)c2)c1O returned ALR H2O2 inh 43.0, NTR1 agonist -2.0, H9c2 protect 0.3 and SUMO HTRF inh 11.7.
`Cc1cc2c(N=O)c(NO)ccc2[nH]1` gave ALR H2O2 inh 78.9*, NTR1 agonist 3.1, H9c2 protect 57.1* and SUMO HTRF inh 3.1.
`Cc1nn(CC(=O)NNC(=S)Nc2ccccc2)c(C)c1[N+](=O)[O-]` gave ALR H2O2 inh 79.8*, NTR1 agonist 0.6, H9c2 protect -2.2 and SUMO HTRF inh -3.4.
Screening CSc1cccc(NC(=O)Nc2ccccc2)c1 returned ALR H2O2 inh -0.8, NTR1 agonist 2.0, H9c2 protect 2.3 and SUMO HTRF inh 3.5.
Screening O=C(CSc1ncc(S(=O)(=O)c2ccccc2)c(=O)[nH]1)Nc1ccccc1Cl returned ALR H2O2 inh 78.4*, NTR1 agonist -0.2, H9c2 protect 1.3 and SUMO HTRF inh 20.9.

Screening results deposited in PubChem BioAssay by several laboratories.
